Article PMC4336329 (PLoS ONE, 2015)
In all, about 310,000 compounds went through this assay and about 14,000 (4.5%) showed an effect of 50% or more. The effect is printed as a negative number. Shown is part of a subset that was picked to be rich in strong results.

Biological target: human ether-à-go-go-related gene (hERG) potassium channel (human, UniProt Q12809)
Assay: primary screen, population patch clamp on CHO cells stably expressing hERG; higher = less effect of the substance
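Further: peak tail current of the secondary pulse compared with the same well before compound.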

Chain of human ether-à-go-go-related gene (hERG) potassium channel (Q12809 whole entry, looked up): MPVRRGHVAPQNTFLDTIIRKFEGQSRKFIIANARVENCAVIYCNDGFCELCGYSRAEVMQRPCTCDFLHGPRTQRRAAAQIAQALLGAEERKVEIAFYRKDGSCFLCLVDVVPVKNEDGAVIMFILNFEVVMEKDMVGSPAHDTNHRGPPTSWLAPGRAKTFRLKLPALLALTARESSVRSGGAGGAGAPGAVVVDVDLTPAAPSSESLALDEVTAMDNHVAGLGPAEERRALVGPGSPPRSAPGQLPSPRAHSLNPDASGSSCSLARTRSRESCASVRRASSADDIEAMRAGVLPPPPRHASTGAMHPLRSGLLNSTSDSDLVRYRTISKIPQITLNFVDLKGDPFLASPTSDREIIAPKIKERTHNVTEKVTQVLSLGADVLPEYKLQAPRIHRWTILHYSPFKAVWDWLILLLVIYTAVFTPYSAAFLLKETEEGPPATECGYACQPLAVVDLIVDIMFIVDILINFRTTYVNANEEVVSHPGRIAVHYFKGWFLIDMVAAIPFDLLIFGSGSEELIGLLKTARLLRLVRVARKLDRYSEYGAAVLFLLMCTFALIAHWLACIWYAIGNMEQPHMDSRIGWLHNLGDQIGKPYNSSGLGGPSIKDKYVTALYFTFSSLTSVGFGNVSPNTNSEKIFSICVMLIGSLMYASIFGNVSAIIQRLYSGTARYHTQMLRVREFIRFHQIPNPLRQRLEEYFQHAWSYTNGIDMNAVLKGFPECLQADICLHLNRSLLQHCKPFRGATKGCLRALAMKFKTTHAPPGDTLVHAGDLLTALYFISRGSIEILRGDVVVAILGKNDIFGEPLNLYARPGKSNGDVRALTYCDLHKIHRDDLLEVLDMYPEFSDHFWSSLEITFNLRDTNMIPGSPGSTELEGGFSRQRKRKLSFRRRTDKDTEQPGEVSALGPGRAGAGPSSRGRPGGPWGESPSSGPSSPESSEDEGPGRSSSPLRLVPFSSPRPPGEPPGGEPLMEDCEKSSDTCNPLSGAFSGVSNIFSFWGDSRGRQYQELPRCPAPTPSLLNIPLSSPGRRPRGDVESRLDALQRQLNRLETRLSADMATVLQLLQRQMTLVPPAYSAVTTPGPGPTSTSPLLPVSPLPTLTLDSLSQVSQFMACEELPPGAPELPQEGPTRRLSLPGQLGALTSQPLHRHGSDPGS

| SMILES | hERG current change (%, negative = inhibition) at 10uM [%] |
| --- | --- |
| O=C(c1cccs1)N1CCN(C2CCN(Cc3ccccc3)CC2)CC1 | -64.3 |
| COc1cc(Cl)c(S(=O)(=O)NCCCn2ccnc2)cc1Cl | 3.34 |
| CN(C)CCCOC(=O)c1ccc(Cl)cc1Cl.Cl | -38.8 |
| Cc1ccc(C(=O)N2CCN(C(=O)c3ccco3)CC2)cc1NC(=O)c1ccco1 | -44.1 |
| Cc1ccsc1/C=N/NC(=O)CN1CCN(S(=O)(=O)c2ccc(Br)cc2)CC1 | -41.7 |
| CCCn1c(N)c(C(=O)CN(C)CC(=O)Nc2ccccc2C(F)(F)F)c(=O)[nH]c1=O | -0.764 |
| Cc1ccc(C2=NS(=O)(=O)N(C)C(C(=O)Nc3cc(C)n(CC(=O)N4CCCCC4)n3)=C2)cc1 | 10.3 |
| CCn1c(SCC(=O)Nc2nc(-c3ccc(C)cc3)cs2)nnc1-c1ccccc1 | -1.44 |
| CCN(C(=O)COC(=O)c1ccccc1NC(=O)c1ccco1)C1CCS(=O)(=O)C1 (stereo not drawn) | -72.1 |
| Cc1c(C(=O)OCC(C)(C)CN(C)C)oc2ccccc12.Cl | -52 |
| O=c1c2c3c(sc2n(CCN2CCCCC2)c(=O)n1Cc1ccco1)CCCCC3 | -69.1 |
| COc1ccccc1-n1c(=O)oc2ccc(Cl)cc2c1=O | -7.54 |
| COc1ccc(CCNC(=O)C2CCN(C(=O)c3cccs3)CC2)cc1 | -0.649 |
| O=C(Nc1ccc2nn(-c3ccccc3)nc2c1)c1ccc(Br)o1 | 7.88 |
| Cc1c(OC(C)C(=O)NC2CC(C)(C)NC(C)(C)C2)ccc2c3c(c(=O)oc12)CCC3 (stereo not drawn) | 12.5 |
| OCC1(Cc2ccccc2)CCN(Cc2cc3ccccc3o2)CC1 | -51.7 |
| Fc1cccc(F)c1/C=N/NC(=S)Nc1cccnc1 | -14.3 |
| O=C(Nc1ccccc1C(=O)Nc1ccccn1)c1ccc([N+](=O)[O-])cc1 | -18 |
| CCN(CC)CCCn1c(=S)[nH]c2cc(C(=O)OC)ccc2c1=O | -33 |
| O=C(NC1CCCCC1)c1ccc2c(=O)n(CC3CCCO3)c(=O)[nH]c2c1 (stereo not drawn) | 5.86 |
| Nc1nc2n(n1)C(c1cccs1)CC(c1ccc(Br)cc1)N2 (stereo not drawn) | -57.5 |
| CN(C)S(=O)(=O)Oc1ccc(Cl)cc1C(=O)Nc1ccc(F)cc1F | -3.01 |
| CCC(=O)N(CC)c1nc(-c2cc(OC)ccc2OC)cs1 | 15 |

| SMILES | hERG current change (%, negative = inhibition) at 10uM [%] |
| --- | --- |
| CCc1cccc(C)c1NC(=O)CSc1nc2ccc(N3C(=O)c4ccccc4C3=O)cc2s1 | 4.44 |
| Cc1ccc(OCCCCCN2CCOCC2)cc1 | 4.39 |
| COc1cccc(-c2cccc(NC(=O)C3CCN(Cc4ccc(C)o4)CC3)c2)c1 | -39.4 |
| O=C(CN1CCN(Cc2ccccc2)CC1)N1N=CCC1c1ccccc1 (stereo not drawn) | -1.06 |
| O=C(NCc1cccs1)C1CCN(S(=O)(=O)c2cccc3nsnc23)CC1 | -13.1 |
| COc1ccc(C[C@@H]2CN3C(=NC[C@@H]3Cc3ccc(O)cc3)N2C[C@H](C)NC(=O)CCC2CCCCC2)cc1 | -80.6 |
| N#Cc1ccc(S(=O)(=O)N2CCN(c3ncccn3)CC2)cc1 | -17.9 |
| CCCCOCCCNC(=O)N[C@H](C(=O)OC)C(C)C | 10.7 |
| CS(=O)(=O)N(CC(=O)N1CCN(c2ccccc2)CC1)c1cccc(Br)c1 | -19.2 |
| C=CCn1c(Cc2cccs2)nnc1SCC(=O)NCc1ccco1 | -1.47 |
| COc1ccc(S(=O)(=O)N(CC(=O)NCc2cccnc2)c2ccc(F)cc2)cc1OC | 4.62 |
| CC(Sc1nc2ccccc2c(=O)n1Cc1ccco1)C(=O)c1ccccc1 (stereo not drawn) | -53.9 |
| O=C1Nc2ccc(Br)cc2C(c2ccccc2Cl)=NC1O (stereo not drawn) | -48.6 |
| COc1ccc(Cl)c2sc(N(Cc3cccnc3)C(C)=O)nc12 | 13.2 |
| CCC(=O)c1ccc(OCC(=O)N2CCN(C(=O)c3ccccc3)CC2)cc1 | -37.8 |
| Cc1ccc(/C=N/Nc2cc(C)nc(N3CCOCC3)n2)cc1 | 17.5 |
| CSc1cccc(NC(=O)/C=C/c2ccccc2)c1 | -7.06 |
| COc1cc(CNc2nnnn2C)ccc1OCc1c(F)cccc1Cl | 0.756 |
| COc1cc(OC)c(NC(=O)c2csc(C)c2)cc1Cl | 14.2 |
| c1ccc2c(c1)nc(Nc1ccc(N3CCCCC3)cc1)c1nncn12 | -13.8 |
| O=c1c2ccccc2nc(/C=C/c2ccc([N+](=O)[O-])cc2)n1CCCO | -57.4 |
| Cc1cc(C)c2nc(-c3ccccn3)cc(C(=O)Nc3ccc(S(=O)(=O)Nc4onc(C)c4C)cc3)c2c1 | -2.33 |
| Cc1ccc(S(=O)(=O)N2CCC(=O)N(CCOC(=O)Nc3cc(C)cc(C)c3)CC2)cc1 | -40.7 |

| SMILES | hERG current change (%, negative = inhibition) at 10uM [%] |
| --- | --- |
| COc1cccc(C(=O)CN2CCN(S(=O)(=O)c3cccc([N+](=O)[O-])c3)CC2)c1 | -9.29 |
| O=C(CN1C(=O)NC2(CCCCCC2)C1=O)Nc1ccc(S(=O)(=O)N2CCOCC2)cc1 | 9.75 |
| COCc1cc(CN2CCN(CCCc3ccccc3)C(CCO)C2)ccc1OC (stereo not drawn) | -66.1 |
| Oc1ccccc1C1NN=C(c2ccccc2)S1 (stereo not drawn) | -15 |
| COCCCNC(=O)c1ccccc1Sc1ccc(NC(C)=O)nc1 | 25.8 |
| Cc1cc(Cl)c(OCCOCCN2CCN(C)CC2)c(Br)c1.O=C(O)C(=O)O | -9.48 |
| CCCn1c(N)c(C(=O)CSc2n[nH]c(-c3ccc(C)cc3)n2)c(=O)[nH]c1=O | 22.2 |
| O=C(N/N=C/c1cn(-c2ccccc2)nc1-c1cccnc1)c1ccc(F)cc1 | -41.3 |
| Cc1ccc(NC(=S)NC2CCN(Cc3ccccc3)CC2)c(C)c1 | -12.9 |
| CCC1Oc2ccccc2N(CC(=O)NCCCN2CCN(Cc3ccccc3)CC2)C1=O (stereo not drawn) | -42 |
| CCCCCn1c(=O)[nH]c2cc(C(=O)NCCN3CCCCC3C)ccc2c1=O (stereo not drawn) | -15.9 |
| CCC1CCCCN1C(=O)c1ccc(OC2CCN(Cc3ccccn3)CC2)cc1 (stereo not drawn) | 5.27 |
| Cc1ccc(S(=O)(=O)N2CCN(C(=O)CCn3nc(C)c(C)c3C)CC2)cc1 | 11.1 |
| CCOc1ccc(C(=O)N2CCCC(c3nc(-c4cccs4)no3)C2)cc1 (stereo not drawn) | -46.9 |
| Cc1cc(C)c(C)c(S(=O)(=O)NCc2ccc(C(=O)N3CCN(C)CC3)cc2)c1C | -4.7 |
| COc1cccc(C(=O)C2CCCN(C(=O)c3ccccn3)C2)c1 (stereo not drawn) | 3.77 |
| O=[N+]([O-])c1cc(-c2nnc(N3CCOCC3)c3ccccc23)ccc1N1CCOCC1 | -40.3 |
| O=C(NCc1ccc2c(c1)OCO2)c1cnc2ccccn2c1=O | -6.29 |
| COCCCN(C(=O)CCOc1ccccc1C)c1c(N)n(Cc2ccccc2)c(=O)[nH]c1=O | -3.05 |
| CCCCOc1ccc(C(=O)NCC(=O)OC2CCOC2=O)cc1 (stereo not drawn) | 4.84 |
| O=C(CN1CCN(S(=O)(=O)N2CCCCCC2)CC1)Nc1ccc(Br)cc1 | -74.3 |
| COc1ccc(CCC(C)NCC2CCCCC2)cc1 (stereo not drawn) | -14.9 |
| Cc1ccc(NC(=O)CCc2nnc(SCC(=O)Nc3ccccc3C)n2C)cc1Cl | 14.5 |

| SMILES | hERG current change (%, negative = inhibition) at 10uM [%] |
| --- | --- |
| CCOc1ccc(CC(=O)OCc2cc(=O)n3cc(Br)ccc3n2)cc1 | -6.01 |
| Cc1c(CCOC(=O)CC23CC4CC(CC(C4)C2)C3)sc[n+]1CC(=O)c1ccc(Br)cc1.[Br-] | -75.1 |
| CCOCCCNC(=O)C(c1ccc(Cl)cc1)N1CCN(C(=O)c2ccco2)CC1 (stereo not drawn) | -0.366 |
| Nc1nc2c(Cl)ccc(Cl)c2s1 | 10.7 |
| CCCCc1c(O)nc(SCC(=O)N2CCOCC2)n(-c2ccccc2OC)c1=O | 7.27 |
| COc1ccc(NC(=O)C2CC(=O)N(Cc3ccco3)C2)cc1Cl (stereo not drawn) | -4.14 |
| CCS(=O)(=O)N1N=C(c2ccc(NS(C)(=O)=O)cc2)CC1c1ccccc1 (stereo not drawn) | -62.1 |
| CCCN(CC(=O)Nc1ccccc1C)C(=O)CC(NC(=O)c1ccccc1)c1ccccc1 (stereo not drawn) | -52.7 |
| CCOc1ccccc1N1CC(C(=O)Nc2ccccc2N2CCOCC2)CC1=O (stereo not drawn) | 12.5 |
| O=S(=O)(c1ccc2c(c1)OCCO2)N1CCC(n2nnc3cc(C(F)(F)F)ccc32)CC1 | -16.4 |
| COc1ccc(NC(=O)CN2CCN(c3ccc(F)cc3)CC2)cc1Cl | -5.96 |
| O=C(CN1CCN(c2ccccc2)CC1)Nc1ccccc1Sc1ccccc1 | 9.55 |
| Cc1ccc(NC(=O)C(=O)NCCN2CCN(Cc3ccc([N+](=O)[O-])cc3)CC2)cc1 | -72.8 |
| CC(O)CNCc1ccc(Cl)cc1Cl.Cl (stereo not drawn) | 12.3 |
| COc1ccc(CN(C)Cc2c(O)ccc3cc(Br)ccc23)cc1OC | -37.3 |
| COc1ccc(-c2[nH]ncc2CN2CCN(c3ccccn3)CC2)c(OC)c1 | -31.5 |
| Cn1c(CCN2CCOCC2)nc2cc(NC(=O)COc3ccc(Cl)cc3)ccc21 | -55.4 |
| Cn1c(=O)c2c(nc(SCC(=O)Nc3ccccc3N3CCCCC3)n2C)n(C)c1=O | -54 |
| Cc1nn(-c2ccccn2)c2c1-c1nc(N)ncc1CC2 | 5.03 |
| O=C(CSc1nnc(NC(=O)c2cccc(F)c2)s1)NC1CCCC1 | 13.9 |
| CCCNC(=O)c1nn2c(C(F)(F)F)cc(-c3ccccc3)nc2c1Cl | -4.1 |
